LYP act – LYP (human) phosphatase activation | recombinant LYP, DiFMUP fluorescence; 0 = plate median, 100 = signal doubled | activation, % at 2 µM | hit rate 0.11% among 96,000 | AID 697;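 active means activation at 2 µM above a set limit, the mean plus 5 SD, cut at about 37% in these data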
ERa coact pot – ER-alpha (human) coactivator binding potentiation; P03372; TR-FRET ERalpha-LBD/SRC-Cy5 coactivator binding, 2 h; 100 = basal binding, no effect; coactivator binding (% of control), % at 25.6 µM; hit rate 1.3% among 86,000; AID 639; in the data active means activity above about 200%;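 further: binding measured in presence of low estradiol as agonist stimulus; 0% = peptide alone without receptor and 100% = receptor with peptide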
PTPN22 inh 2 – inhibitors of human LYP (PTPN22) phosphatase | inhibition, % at 2 µM | hit rate 0.21% among 96,000 | recombinant LYP catalytic domain, DiFMUP fluorescence;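 active means inhibition at 2 µM at or above a set limit, the screen mean plus 3 SD, cut at about 24% in these data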;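 further: 0% = DMSO with enzyme and 100% = enzyme fully blocked by orthovanadate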
ERa SRC1 inh – ER-alpha (human) coactivator binding inhibition. P03372. hit rate 1.7% among 86,000. TR-FRET ER-alpha LBD / SRC-1 peptide, estradiol-bound. inhibition, % at 25.6 µM; in the data active means inhibition above about 50%;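 further: 0% = receptor plus peptide control and 100% = peptide only without receptor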
ERb coact inh – ER-beta (human) coactivator binding inhibition | Q92731 | TR-FRET ER-beta LBD / SRC1-Cy5 peptide binding; receptor agonist-loaded with 1 µM estradiol | inhibition, % at 25.6 µM | hit rate 1.3% among 86,000 | AID 633;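 active means compounds whose percent inhibition of the receptor-coactivator binding signal exceeds about 50% in the single-dose screen, limit read from the data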;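 further: 0% = receptor plus peptide wells without compound and 100% = peptide-only wells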
Target sequence (Q92731 whole entry, looked up, the tested form may be a part): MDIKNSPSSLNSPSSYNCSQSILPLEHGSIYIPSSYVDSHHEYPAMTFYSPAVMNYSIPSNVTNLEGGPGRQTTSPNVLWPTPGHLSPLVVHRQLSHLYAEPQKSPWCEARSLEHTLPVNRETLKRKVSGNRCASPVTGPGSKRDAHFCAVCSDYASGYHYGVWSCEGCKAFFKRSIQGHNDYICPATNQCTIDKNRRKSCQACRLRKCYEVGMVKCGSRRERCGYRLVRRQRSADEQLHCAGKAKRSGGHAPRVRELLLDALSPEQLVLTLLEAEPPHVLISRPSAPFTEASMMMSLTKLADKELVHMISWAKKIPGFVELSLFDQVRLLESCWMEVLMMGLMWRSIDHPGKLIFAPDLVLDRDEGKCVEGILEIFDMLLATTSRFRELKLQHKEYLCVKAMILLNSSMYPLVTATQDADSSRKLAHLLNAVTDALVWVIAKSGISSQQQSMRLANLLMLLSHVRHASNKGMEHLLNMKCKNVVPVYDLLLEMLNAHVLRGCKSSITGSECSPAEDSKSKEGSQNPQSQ
FAK blocker – FAK (human) kinase inhibition; Q05397; biochemical FAK kinase activity assay; inhibition, %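 (tested at 7 µM)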; hit rate 0.84% among 97,000; AID 727; in the data active means inhibition above about 19%;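 further: 0% = DMSO and 100% = reference compound high control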
Active calls of the source: *; . = not tested or not shown; + = active, no number; [ ] = remark or other dose. The list is not random: actives were taken first. Their share in the collection is about 3.4%.

SMILES | LYP act | ERa coact pot | PTPN22 inh 2 | ERa SRC1 inh | ERb coact inh | FAK blocker
c1coc(-c2nc3ccccc3nc2-c2ccco2)c1 | . | 28 | . | 84*[fluorescence artefact?] | 93*[fluorescence artefact?] | .
O=C(CCCn1c(=S)[nH]c2cc3c(cc2c1=O)OCO3)N1CCN(c2ccc(Cl)cc2)CC1 | -18 | 73 | 16 | 66* | 27 | 9
Cc1ccc(NC(=O)CSc2nnc(Cn3c(=O)sc4ccccc43)n2C)cc1Cl | . | 360* | . | 38 | 35 | .
Cc1cc(C)c(NC(=O)Cn2cc3c(n2)CCCC3)c(C)c1 | . | 115 | . | 99*[fluorescence artefact?] | -10 | .
NC1CCCCC1N=Cc1c(O)n(CCc2ccc(F)cc2)c(=O)[nH]c1=O (configuration not stated) | -9 | 46 | 6 | 72*[fluorescence artefact?] | 35 | -6
CN(CC(=O)NCc1ccncc1)S(=O)(=O)c1ccc(F)cc1 | 18 | 88 | -22 | -7 | -6 | 0
O=C(Nc1nnc(C2CC2)s1)c1cccc(S(=O)(=O)N2CC(c3ccccc3)CC2=O)c1 (configuration not stated) | 7 | 110 | -7 | 2 | -4 | 0
COc1ccc2cc3cc(C(=O)NCc4ccc5c(c4)OCO5)oc3nc2c1 | 5 | 58 | -5 | 49 | 39 | 14
O=C(Cc1cccs1)Nc1nncs1 | -2 | 64 | -3 | 39 | 56* | 1
CCc1ccc(NC(=O)CSc2nnc(-c3cccs3)n2CC)cc1 | -4 | 94 | 6 | 11 | -3 | 8
CCOC(=O)N1CCC(NC(=O)Cn2ncc3c4ccccc4n(C)c3c2=O)CC1 | -5 | 136 | 2 | 1 | -10 | -1
CCOc1ccc(/C=C2/SC(=S)N(n3c(C)ccc3C)C2=O)cc1 | -12 | 111 | 13 | -2 | -5 | -1
O=C(CSc1ncnc2c1oc1ccccc12)NCc1ccc(F)cc1 | 8 | 784*[fluorescence artefact?] | -12 | 49 | 57*[fluorescence artefact?] | -7
C=CCn1c(SCC(=O)Nc2cccc(OC)c2)nnc1-c1cccnc1 | 1 | 226* | -3 | 1 | -6 | -6
Clc1cc(Cl)cc(Nc2ncn[nH]2)c1 | 3 | . | 0 | . | . | 10
Cn1c(SCC(=O)Nc2cccc(F)c2)nnc1-c1cc2ccccc2o1 | 3 | 688*[fluorescence artefact?] | -4 | -32 | 0 | -11
Cc1cc(C)nc(NC2=NCC(=O)N2c2cc(Cl)cc(Cl)c2)n1 | -1 | 474*[fluorescence artefact?] | 5 | -36 | -2 | 1
CCOC(=O)c1c(C)n(C)c2cc(Br)c(C)cc12 | -6 | 151 | 8 | 6 | 23 | 1
Cc1ccc(N(CC(=O)Nc2ccc3c(c2)OCCO3)S(=O)(=O)c2c(C)noc2C)cc1 | -12 | 104 | 13 | -1 | -7 | -4
Cc1ccc(N2CCn3c2nc2c3c(=O)n(CCc3ccccc3)c(=O)n2C)cc1 | . | 182 | . | 60*[fluorescence artefact?] | 49 | .
CC(=O)Nc1ccc(N2CCN(C(C)=O)CC2)cc1 | -12 | 80 | 13 | 23 | 63* | 9
O=C(COc1ccc(S(=O)(=O)N2CCOCC2)cc1)Nc1ccccc1C(F)(F)F | -8 | 90 | 7 | -3 | 30 | 0
COc1ccccc1OCC(=O)Nc1sc2c(c1C(=O)NCC1CCCO1)CCC2 (configuration not stated) | 6 | . | -2 | . | . | -6
O=C(NCCN1CCCC1)c1ccc(Cn2c(=S)[nH]c3cc4c(cc3c2=O)OCO4)cc1 | -7 | 145 | 7 | 70*[fluorescence artefact?] | 45 | 0
Cc1ccc(-n2ncc3c2ncn2c(-c4ccncc4)nnc32)cc1 | . | 89 | . | 66*[fluorescence artefact?] | 31 | .
SMILES | LYP act | ERa coact pot | PTPN22 inh 2 | ERa SRC1 inh | ERb coact inh | FAK blocker
O=C(CSc1ncnc2c1oc1ccccc12)Nc1cccc(F)c1 | 3 | 370*[fluorescence artefact?] | -4 | 42 | 50*[fluorescence artefact?] | -134
Cc1ccc(C(=O)CSc2nnnn2C(C)C)c(C)c1 | -6 | 99 | 9 | -4 | -8 | 0
COc1ccc2nc(NC(=O)C3COc4ccccc4O3)sc2c1 (configuration not stated) | 15 | 103 | -20 | 2 | 6 | 0
O=C(Cc1cccs1)Nc1nnc(Cc2ccccc2)s1 | 1 | 36 | -3 | 96*[fluorescence artefact?] | 91* | 29*
COc1ccc(CC(=O)OCC(=O)Nc2ncc(Cl)cc2Cl)cc1 | -6 | 53 | 4 | 52*[fluorescence artefact?] | 43 | 3
O=C1c2ccccc2C(=O)N1Cc1cc(-c2ccc(Cl)cc2)no1 | . | . | . | . | . | 3
CCOc1ccc(C(=O)CCN2CCCCC2)cc1 | . | 92 | . | -2 | 59* | .
CCCCOCC1CN(c2ccccc2)C(=O)CS1 (configuration not stated) | -5 | 103 | 0 | 22 | 25 | 8
CCNC(=S)N1CCC(c2nc3ccccc3s2)CC1 | 14 | . | -11 | . | . | 1
Cn1cc(C(=O)N2CCN(C(=O)c3ccco3)CC2)c2c3ccccc3n(C)c2c1=O | 1 | . | -3 | . | . | -4
Cc1cc2cc(CNC(=O)c3ccc(S(=O)(=O)N4CCOCC4)cc3)ccc2n1C | -10 | 276*[fluorescence artefact?] | 7 | 1 | 28 | -2
O=C(O)C1Nc2c(C(=O)N3CCOCC3)cccc2C2C=CCC12 (configuration not stated) | -8 | 20 | 8 | 70* | 82* | 2
O=C(NNC(=O)c1ccc(SCC2CCCO2)c([N+](=O)[O-])c1)c1ccc(Cl)c([N+](=O)[O-])c1 (configuration not stated) | 0 | 62 | 0 | 51* | 18 | 1
CC12CN3CC(C)(CN(C1)C3c1ccccc1Cl)C2O (configuration not stated) | -12 | . | 8 | . | . | 7
CCOc1ccccc1-c1nc(-c2cc3ccccc3nc2OC)no1 | 0 | 165 | -2 | 10 | 67* | 3
CCOC(=O)c1sc(NS(=O)(=O)c2ccccc2Cl)nc1C | 14 | 86 | -12 | 8 | 0 | -1
CCC(CC)C(=O)Nc1cccc(/C(C)=N/NC(=O)c2ccccc2Cl)c1 | -3 | . | -1 | . | . | 0
O=C(Nc1ccccc1C(F)(F)F)c1cc(S(=O)(=O)N2CCOCC2)ccc1F | 23 | 94 | -22 | -17 | -25 | 3
Cc1cccc2cc(C#N)c(SCC(=O)N3CCC(C)CC3)nc12 | 4 | 217*[fluorescence artefact?] | -6 | 14 | 24 | 5
CCCCN(C(=O)CSc1nnc(Nc2ccc(C)c(C)c2)s1)c1c(N)n(Cc2ccccc2)c(=O)[nH]c1=O | -25 | . | 26* | . | . | 1
COc1ccc(NC(=O)c2cc(CN3C(=O)c4ccccc4C3=O)ccc2OC)cn1 | -2 | 96 | 0 | 83*[fluorescence artefact?] | 47 | 3
O=C(CCCc1ccccc1)N1CCN(c2ccc([N+](=O)[O-])cc2)CC1 | -5 | . | 10 | . | . | 1
CC(C)NC(=O)CSc1nnc(-c2ccncc2)n1-c1ccccc1 | -8 | . | 10 | . | . | 1
CN(C)CCn1c(C(=O)Nc2ccccc2)cc2ccccc21 | 3 | 129 | -6 | 2 | -1 | -2
CCOc1cc2[nH]c(=O)n(CCC(=O)N3CCN(c4ccccc4OC)CC3)c(=O)c2cc1OCC | -9 | 102 | 8 | -4 | 1 | -6
Clc1ccc(OCc2cnc(Cl)s2)cc1 | -3 | . | 6 | . | . | 1

Bioassay records (PubChem)
